These results are taken from PubChem BioAssay (NCI).

Values joined by “and” are separate entries in the source; they are usually repeats but may differ in a detail not shown here. Equal values may be shown once. The panel holds about 79,000 compounds, 15% with a hit somewhere; the sample as a whole holds those more often. More than one record can exist for a structure, and the calls need not agree. Active and inactive are the calls of the source. Rule as the data show it: active = growth inhibition above about 70%; inactive = the rest.

This assay can be described thus: NCI Yeast Anticancer Drug Screen. Data for the bub3 strain (AID 167). To be noted: S. cerevisiae bub3 mutant strain, at 50.0 µM, stronger effect = higher value. In a few lines:
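Screening used yeast with an engineered genetic alteration affecting cell cycle control. Compound-exposed cultures were compared with vehicle cultures, and reduced growth was taken as inhibition.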
Turning to `CN(N=O)c1ccc([N+](=O)[O-])cc1`, the growth inhibition is 24.4% (inactive). For `C1=CC(N2CCOCC2)CC1` (stereo unspecified), the growth inhibition is -30.4% (inactive).

`CC1=CC(C)=Nc2ccc(C)cc2N1`: the growth inhibition is -6% (inactive). Under `CC[C@@]1(O)C(=O)OCc2c1cc1n(c2=O)Cc2c-1nc1ccccc1c2C=Nc1ccccc1N[C@@H]1c2cc3c(cc2[C@@H](c2cc(OC)c(O)c(OC)c2)[C@H]2C(=O)OC[C@@H]21)OCO3` stands 69.9% (inactive) and 85.9% (active); under `O=[N+]([O-])c1ccc(Cl)c([N+](=O)[O-])c1`, 98.7% (active); under `NC1=NC(=O)C(c2ccccc2)(c2ccccc2)O1`, -19.3% (inactive). Under `c1ccc2c(c1)sc1sc3ccccc3[n+]12` stands 3.2% (inactive); under `O=C(c1ccc([N+](=O)[O-])cc1)C1NC1c1ccccc1` (stereo unspecified), 22.3% (inactive). Under `COC(=O)c1ccc(C=C(C#N)C#N)cc1` stands 2.45% (inactive); under `CP(O)(=S)C1CCCCC1` (stereo unspecified) (tested in a mixture with another compound), 18.7% (inactive). Consider `CC(C)CC(NC(=O)C(Cc1ccccc1)NC(=O)CNC(=O)CNC(=O)C(N)Cc1ccc(O)cc1)C(=O)O` (stereo unspecified), for which the growth inhibition is -0.75% (inactive).

With `CC(C(=O)O)C(Br)C(=O)O` (stereo unspecified), the growth inhibition is 5.85% (inactive). In the case of `Cc1cccc[c]1[Sb](=[O])([OH])[OH]` it was -17.2% (inactive); in that of `CCN(CC)C(=O)N1CC2CCC(C1)N2C`, -9.95% (inactive); in that of `S=c1sc(-c2ccc(Cl)cc2)c[se]1`, 1.7% (inactive). Under `Oc1ccc(C=NCC2CCCC[N-]2)c(O)c1.Oc1ccc(C=NCC2CCCC[N-]2)c(O)c1.[Ni+2]` (stereo unspecified) stands 11.2% (inactive).
